# Assay results from PubChem BioAssay (NCATS).
# Results filed as inconclusive are left out. Where a call stands in place of a potency, no number is given. A number with no mark means an inactive call. The source made the active and inactive calls. Calls come from the whole dose curve; as a rule, active = well fitted curve in the direction sought with a large enough effect; inconclusive = small, poorly fitted or top-dose-only effect, or another doubt; inactive = no such curve, though single readings can be large; an effect the other way counts as inactive or inconclusive.
# Key:
# [1] = Primary qHTS for inhibitors of nuclear receptor binding SET domain protein 2 (NSD2) in an isogenic RCH-ACV NSD2 p.E1099K mutant (9B) (AID 1645876)
# [2] = Primary qHTS for inhibitors of nuclear receptor binding SET domain protein 2 (NSD2) in an RCH-ACV wild type WT cells (2C) (AID 1645877)
# Note: nearly all actives have a fitted effect of over 70% in size.
# Potency is the fitted concentration of half-maximal effect.
structure (smiles),measurement,setting,value
CC1(CCOC2OC(CO)C(O)C(O)C2O)CCC23OC2(C1)C(O)CC1C(C)(C(=O)O)CCCC13C (stereo not given),Potency,[1],inactive
same,Potency,[2],inactive
CC1(C)CC2=C3C=CC4C5(C)CCC(O)C(C)(C)C5CCC4(C)C3(C)CCC2(C)C(O)C1 (stereo not given),Potency,[1],inactive
same,Potency,[2],inactive
CC1=CC(=O)CC(C)(C)[C@@]1(O)CC[C@@H](C)O[C@@H]1O[C@H](CO)[C@@H](O)[C@H](O)[C@H]1O,Potency,[1],inactive
same,Potency,[2],inactive
C[C@@H]1O[C@@H](O[C@H]2[C@H](O[C@H]3[C@H](O[C@H]4CC[C@@]5(C)C(CC[C@]6(C)C5CC=C5[C@@H]7CC(C)(C)C[C@@H](O)[C@]7(C)CC[C@]56C)[C@@]4(C)CO)O[C@H](C(=O)O)[C@@H](O)[C@@H]3O)OC[C@H](O)[C@@H]2O)[C@H](O)[C@H](O)[C@H]1O (stereo not given in full),"activity change, negative = viability loss",[1],2.23% [at 9.23 µM]
same,"activity change, negative = cell killing",[2],-3.15% [at 9.23 µM]
CC(=O)OC1CC2(C)C3=CCC4(C)C5C(O)C(O)C(C(C)C)C5(C)CCC4(C)C3CCC2C(C)(C)C1OC1OC(CO)C(O)C(O)C1O (stereo not given),Potency,[1],inactive
same,Potency,[2],inactive
COc1cc(O)cc(C)c1C(=O)O[C@H]1[C@@H](OC(C)=O)[C@H](n2ccc(=O)[nH]c2=O)O[C@@H]1CO,Potency,[1],inactive
same,Potency,[2],inactive
C=C1C[C@@]23CCC4[C@@](C)(CCC[C@@]4(C)C(=O)OC)C2CC[C@@H]1C3 (stereo not given in full),Potency,[1],inactive
same,Potency,[2],inactive
COc1ccc(/C=C\C(=O)O)c(O[C@@H]2O[C@H](CO)[C@@H](O)[C@H](O)[C@H]2O)c1,Potency,[1],inactive
same,Potency,[2],inactive
C[C@@H]1O[C@@H](O[C@H]2[C@@H]3C=CO[C@@H](O[C@@H]4O[C@H](CO)[C@@H](O)[C@H](O)[C@H]4O)[C@@H]3[C@@]3(CO)O[C@@H]23)[C@H](OC(=O)/C=C/c2ccccc2)[C@H](O)[C@H]1O,Potency,[1],inactive
same,Potency,[2],inactive
O=C(Nc1ccn[nH]1)c1c(F)cccc1F,Potency,[1],inactive
same,Potency,[2],inactive
CC1CC(C(O)C(C)(C)O)OC2CC3(C)C4(C)CCC5C(C)(C)C(=O)CCC5(C)C4CCC3(O)C12O (stereo not given),Potency,[1],inactive
same,Potency,[2],inactive
CC1=CC(=O)CC(C)(CO)C1(O)/C=C/C(C)O[C@@H]1O[C@H](CO)[C@@H](O)[C@H](O)[C@H]1O (stereo not given in full),Potency,[1],inactive
same,Potency,[2],inactive
CC(=O)OC[C@]12[C@H](OC(C)=O)C(=O)[C@@H]3[C@@H](OC(C)=O)[C@@]14O[C@@]3(C)COC(=O)c1cccnc1[C@@H](C)[C@H](C)C(=O)O[C@@H]([C@H](O)[C@@H]2OC(C)=O)[C@]4(C)O,Potency,[1],inactive
same,Potency,[2],inactive
C=C(C(=O)OC)C1C(O)CC2(C)C(=O)CCC(O)(CO)C2C1O (stereo not given),Potency,[1],inactive
same,Potency,[2],inactive
O=C(OC1C=C(CO)C2C(OC3OC(CO)C(O)C(O)C3O)OC=CC12)c1ccc(O)cc1 (stereo not given),Potency,[1],inactive
same,Potency,[2],inactive
CO[C@@H](C)Cn1c(=O)n(C)c2cnc3ccc(-c4cncc(C(C)(C)O)c4)cc3c21,Potency,[1],166 nM (active)
same,Potency,[2],166 nM (active)
O=C1NC(Cc2c[nH]c3ccccc23)C(=O)NC1Cc1c[nH]c2ccccc12 (stereo not given),Potency,[1],inactive
same,Potency,[2],inactive
CC1(C=O)CC[C@]2(C(=O)O[C@@H]3O[C@H](CO)[C@@H](O)[C@H](O)[C@H]3O)CC[C@]3(C)C(=CCC4[C@@]5(C)C[C@H](O)[C@H](O[C@@H]6OC[C@@H](O)[C@H](O)[C@H]6O)[C@@](C)(CO)C5CC[C@]43C)C2C1 (stereo not given in full),outcome,[1],inactive [at 9.23 µM]
same,"activity change, negative = cell killing",[2],-3.33% [at 9.23 µM]
CC1(C)CC[C@]23CO[C@@]4(CCC5[C@@]6(C)CC[C@H](O[C@@H]7OC[C@H](O[C@@H]8O[C@H](CO)[C@@H](O)[C@H](O)[C@H]8O)[C@H](O)[C@H]7O[C@@H]7O[C@H](CO)[C@@H](O[C@@H]8O[C@H](CO)[C@@H](O)[C@H](O)[C@H]8O)[C@H](O)[C@H]7O)[C@@](C)(CO)C6CC[C@@]5(C)[C@]4(C)C[C@H]2OC2OCC(O)C(O)C2O)C3C1 (stereo not given in full),Potency,[1],688 nM (active)
same,Potency,[2],1090 nM (active)
C=C[C@@H]1[C@H](O[C@@H]2O[C@H](CO)[C@@H](O)[C@H](O)[C@H]2O)OC=C(C(=O)O)[C@H]1CCOC(=O)/C=C/c1ccc(O)c(O)c1,Potency,[1],inactive
same,Potency,[2],inactive
C=CC[C@]12C[C@@H](OC)C(=O)C(OC)=C1O[C@@H](c1cc(OC)c3c(c1)OCO3)[C@@H]2C,Potency,[1],inactive
same,Potency,[2],inactive
O=C(CO)[C@@H](O)[C@H](O[C@@H]1O[C@H](CO)[C@H](O)[C@H](O)[C@H]1O)[C@H](O)CO,Potency,[1],inactive
same,Potency,[2],inactive
C[C@H]1CC[C@@H]2N(C1)C[C@@H]1[C@H]([C@@H](O)[C@H](O)[C@]3(O)[C@H]1C[C@@]14OC5(O)[C@@H](C[C@@H](O)[C@@H]31)[C@]4(C)CC[C@@H]5O)[C@]2(C)O,Potency,[1],inactive
same,Potency,[2],inactive
C[C@@H]1C[C@@H]2O[C@H]2/C=C\C=C\C(=O)Cc2c(Cl)c(O)cc(O)c2C(=O)O1,Potency,[1],1010 nM (active)
same,Potency,[2],450 nM (active)
C=C(C(=O)O)C1CCC2(C)CCC(O)C(C)(O)C2C1 (stereo not given),Potency,[1],inactive
same,Potency,[2],inactive
OC[C@H]1O[C@@H](OCCc2ccc(O)cc2)[C@H](O[C@@H]2OC[C@](O)(CO)[C@H]2O)[C@@H](O)[C@@H]1O,Potency,[1],inactive
same,Potency,[2],inactive
Nc1nc2c(c(=O)[nH]1)C[C@@H](CCc1ccc(C(=O)N[C@@H](CCC(=O)O)C(=O)O)cc1)CN2,Potency,[1],11.5 nM (active)
same,Potency,[2],9.2 nM (active)
OC[C@H]1O[C@@H](Oc2cc(O)c3c(c2)O[C@@H](c2ccc(O)cc2)[C@H](O)C3)[C@H](O)[C@@H](O)[C@@H]1O,Potency,[1],inactive
same,Potency,[2],inactive
C=C(C)C(=O)O[C@H]1CC2=CC(C/C(C)=C\[C@H]3OC(=O)C(=C)[C@H]13)OC2=O (stereo not given in full),Potency,[1],5050 nM (active)
same,Potency,[2],3580 nM (active)
COC(=O)c1cc(OC)cc(OC)c1C(=O)c1c(OC)cc2c(c1O)C1CCCC(C)(O2)O1 (stereo not given),Potency,[1],inactive
same,Potency,[2],inactive
C[C@H](NC(c1cccc(C[P+](=O)O)c1)[C@H](C)O)c1ccc(Cl)c(Cl)c1 (stereo not given in full),Potency,[1],inactive
same,Potency,[2],inactive
C=C(C)C1CCC2(C(=O)O[C@@H]3O[C@H](CO[C@@H]4O[C@H](CO)[C@@H](O)[C@H](O)[C@H]4O)[C@@H](O)[C@H](O[C@@H]4O[C@@H](C)[C@H](O)[C@@H](O)[C@H]4O)[C@H]3O)CCC3(C(=O)O)C(CCC4C5(C)CCC(O)C(C)(C)C5CCC43C)C12 (stereo not given in full),outcome,[1],inactive [at 9.23 µM]
same,outcome,[2],inactive [at 9.23 µM]
CC(=O)OC12COC1CC(O)C1(C)C(=O)C(O)C3=C(C)C(OC(=O)C(O)C(NC(=O)OC(C)(C)C)c4ccccc4)CC(O)(C(OC(=O)c4ccccc4)C21)C3(C)C (stereo not given),Potency,[1],6.5 nM (active)
same,Potency,[2],inactive
Cc1ccc(C(=O)N(CCCN)C(c2nc3cc(Cl)ccc3c(=O)n2Cc2ccccc2)C(C)C)cc1 (stereo not given),Potency,[1],5.8 nM (active)
same,Potency,[2],7.3 nM (active)
CC1OC(OCC2OC(OC3CCC4(C)C(CCC5(C)C4CC=C4C6CC(C)(C)CCC6(C(=O)OC6OC(CO)C(O)C(O)C6O)CCC45C)C3(C)CO)C(O)C(O)C2O)C(O)C(O)C1O (stereo not given),"activity change, negative = viability loss",[1],3.81% [at 9.23 µM]
same,"activity change, negative = cell killing",[2],-0.623% [at 9.23 µM]
C=C[C@H]1[C@H](O[C@@H]2O[C@H](CO)[C@@H](O)[C@H](O)[C@H]2O)OC=C(C(=O)OC)[C@H]1C[C@@H]1c2cc(O)c(O)cc2CCN1C(C)=O,Potency,[1],inactive
same,Potency,[2],inactive
CO[C@H]1C[C@@H]2CC[C@@H](C)[C@@](O)(O2)C(=O)C(=O)N2CCCC[C@H]2C(=O)O[C@H]([C@H](C)C[C@@H]2CC[C@@H](OP(C)(C)=O)[C@H](OC)C2)CC(=O)[C@H](C)/C=C(\C)[C@@H](O)[C@@H](OC)C(=O)[C@H](C)C[C@H](C)/C=C/C=C/C=C/1C,Potency,[1],11.8 nM (active)
same,Potency,[2],46.8 nM (active)
CC(C)CCC[C@@H](C)[C@H]1CC[C@H]2[C@@H]3CC(=O)[C@H]4C[C@@H](O)CC[C@]4(C)[C@H]3CC[C@]12C,Potency,[1],inactive
same,Potency,[2],inactive
C=C1C[C@]23C[C@H]1CC[C@H]2[C@@]1(C)CCC[C@@]2(C)C(=O)O[C@@H]([C@@H]3O)[C@@H]12,Potency,[1],inactive
same,Potency,[2],inactive
COC(=O)C12C(=O)C(C)=C(O)C1(C)C(C)=CC1C3(CO)CCC(O)C(C)(C)C3CCC12C (stereo not given),Potency,[1],inactive
same,Potency,[2],inactive
C=C[C@H]1C(O[C@@H]2O[C@H](CO)[C@@H](O)[C@H](O)[C@H]2O)OC=C2C(=O)N3CCc4c([nH]c5ccccc45)[C@H]3C[C@H]21 (stereo not given in full),Potency,[1],inactive
same,Potency,[2],inactive
COc1ccc(CN2C(=O)C(=O)c3cc(S(=O)(=O)N4CCC[C@H]4COc4cccnc4)ccc32)cc1,Potency,[1],inactive
same,Potency,[2],inactive
O=C(/C=C\n1cnc(-c2cc(C(F)(F)F)cc(C(F)(F)F)c2)n1)N1CC(F)(F)C1,Potency,[1],934 nM (active)
same,Potency,[2],833 nM (active)
N#C[C@@H]1C[C@H](F)CN1C(=O)CNC1[C@H]2CN(C(=O)c3ccc(F)cc3)C[C@@H]12 (stereo not given in full),Potency,[1],inactive
same,Potency,[2],inactive
CC1(C)C[C@H](O)C[C@@]2(C)OC(=O)C=C12,Potency,[1],inactive
same,Potency,[2],inactive
O=C(OCC1=CC(O)C2C=CO[C@@H](O[C@@H]3O[C@H](CO)[C@@H](O)[C@H](O)[C@H]3O)C12)c1ccccc1 (stereo not given in full),Potency,[1],inactive
same,Potency,[2],inactive
C=C(C)C1CCC2(C(=O)O)CCC3(C(=O)O)C(CCC4C5(C)CCC(O)C(C)(C(=O)O)C5CCC43C)C12 (stereo not given),Potency,[1],inactive
same,Potency,[2],inactive
COc1ccc(/C=C/C(=O)O[C@H]2[C@H](O[C@H]3[C@@H]4C=CO[C@@H](O[C@@H]5O[C@H](CO)[C@@H](O)[C@H](O)[C@H]5O)[C@@H]4[C@@]4(CO)O[C@@H]34)O[C@@H](C)[C@H](O)[C@H]2OC(C)=O)cc1,Potency,[1],inactive
same,Potency,[2],inactive
CC1CC(O)/C=C/C(O)C(O)CC(=O)Cc2c(Cl)c(O)cc(O)c2C(=O)O1 (stereo not given),Potency,[1],inactive
same,Potency,[2],inactive
C=C(C)C(=O)OC1C(OC(C)=O)/C(C=O)=C\CC/C(CO)=C/C2OC(=O)C(=C)C21 (stereo not given),Potency,[1],3170 nM (active)
same,Potency,[2],1420 nM (active)
